Laboratory results taken from PubChem BioAssay (NCATS).
Inconclusive results are not listed. Activity calls are given as the source filed them. Unless noted, calls come from the whole dose curve; as a rule, active = well fitted curve in the direction sought with a large enough effect; inconclusive = small, poorly fitted or top-dose-only effect, or another doubt; inactive = no such curve, though single readings can be large; an effect the other way counts as inactive or inconclusive.

Legend:
[1] = target: ATP-dependent 6-phosphofructokinase (Trypanosoma brucei brucei) (UniProt O15648); experiment: qHTS Assay to Find Inhibitors of T. brucei phosphofructokinase: hit validation (AID 492961);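 note: luminescence reports ADP formed as PFK phosphorylates fructose-6-phosphate with ATP; % is set by controls: 0 for no effect and ±100 for the full control effect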
Outline: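 ADP-Glo luminescence read-out of ADP formed by 1.25 nM PFK from 0.1 mM ATP and 0.5 mM F6P (TEA pH 8.0, 45 min, RT). Compounds titrated; activity normalized to no-enzyme and full-enzyme controls.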

[2] = target: Ubiquitin carboxyl-terminal hydrolase 1 (Homo sapiens) (UniProt O94782); experiment: Inhibitors of USP1/UAF1: Pilot qHTS (AID 504865);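 note: rhodamine fluorescence freed from ubiquitin-rhodamine substrate followed over time; top concentration of the series differs between compounds; % is set by controls: 0 for no effect and ±100 for the full control effect; nearly all actives have a fitted effect of over 35% in size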
Outline: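 In 50mM HEPES pH 7.8 containing 0.5mM EDTA, 1mM TCEP, 0.1 mg/ml BSA and 0.01% Tween-20, 1nM USP1/UAF1 is exposed to compound for 15 min, then Ub-Rho (150nM final) is added and fluorescence is read over time.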

[3] = target: Luciferin 4-monooxygenase (Photinus pyralis) (UniProt P08659); experiment: Biochemical firefly luciferase enzyme assay for NPC (AID 624030);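 note: purified P. pyralis luciferase at 10 nM with luciferin and ATP substrate; 0% = DMSO and -100% = full luciferase inhibition by PTC124 control; nearly all actives have a fitted effect of over 70% in size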
Outline: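 Direct inhibition of firefly luciferase enzyme (10 nM final, 50 mM Tris Acetate) assessed by luminescence within 5 minutes. Percent activity scaled between DMSO and PTC124 positive control, with concentration-effect curves classified by fit quality and response.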

[4] = S16 Schwann cell viability assay (CellTiter-Glo assay) (AID 624031);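 note: native untransfected S16 rat Schwann cells; cellular ATP luminescence as a viability measure; plate controls were DMSO-treated cells for no effect and cell-free wells for full effect; nearly all actives have a fitted effect of over 70% in size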
Outline: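 Parental S16 cells, 24 h compound, 37 °C. ATP-luminescence viability; DMSO = 0% activity, empty wells as reference; curves classified by fit quality and efficacy.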

[5] = S16 Schwann cell PMP22 intronic element firefly luciferase assay (AID 624032);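 note: plate controls were DMSO for no effect and PTC124 positive control mean for full effect; nearly all actives have a fitted effect of over 30% in size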
Outline: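 Luciferase reporter of PMP22 intronic-element expression in stably transfected S16 rat Schwann cells, read by ONE-Glo luminescence after 24 h compound exposure at 37 C. Activity scaled between DMSO (0%) and positive-control PTC124; concentration-effect curves quality-classified.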

[6] = S16 Schwann cell PMP22 intronic element beta-lactamase assay (AID 624044; calls by dose curve;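 note: 0% = DMSO and -100% = potassium clavulanate positive control; nearly all actives have a fitted effect of over 15% in size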)
Outline: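 Rat S16 Schwann cells with beta-Lac driven by a PMP22 intronic element, compound-treated 24 h at 37 °C. LiveBLAzer FRET B/G read: 460 nm normalized to potassium clavulanate vs DMSO; 535 nm FRET as viability; concentration-effect curves classified.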

[7] = test system: Zika virus NS2B-NS3 protease; experiment: Primary screen GU AMC qHTS for Zika virus inhibitors (AID 1347154);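 note: 0% = no-inhibitor control and -100% = no-enzyme control; nearly all actives have a fitted effect of over 70% in size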
Outline: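 Fluorogenic AMC-substrate cleavage by noncovalent NS2B-NS3 protease complex (25 nM, pH 8.0 Tris buffer with Tween 20) followed for 15 minutes at room temperature (~20% conversion). Percent inhibition from ex340/em450 signal change, fitted by 4-parameter Hill equation.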

[8] = Primary qHTS for small molecule stabilizers of the endoplasmic reticulum resident proteome: Secreted ER Calcium Modulated Protein (SERCaMP) assay (AID 1508630); note: % is set by controls: 0 for no effect and ±100 for the full control effect
Outline: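 GLuc-SERCaMP-expressing SH-SY5Y cells, pretreated 16 h with compound, are challenged with thapsigargin to empty ER calcium stores; after 4 h, coelenterazine is added directly to the medium and luminescence is imaged.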

[9] = qHTS profiling for inhibitors of Plasmodium falciparum proliferation (AID 504749);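 note: 0% = DMSO vehicle and full inhibition = artemisinin control; nearly all actives have a fitted effect of over 60% in size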; conditions: P. falciparum in erythrocytes, SYBR Green DNA, 72 h; at 28.7 µM (top of the series); parasite line A
Outline: (§1)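 Three-day growth assay of blood-stage parasites in erythrocytes (0.3% parasitemia, 2.5% hematocrit) at 37 C, 5% CO2, quantified by SYBR Green DNA staining after overnight detergent lysis.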

3D7 = experiment: as above; conditions: P. falciparum in erythrocytes, SYBR Green DNA, 72 h; series mostly up to 28.7 µM
Outline: as §1

7G8 = experiment: as above; conditions: P. falciparum in erythrocytes, SYBR Green DNA, 72 h; series mostly up to 28.7 µM
Outline: as §1

AA1029 = experiment: as above; conditions: P. falciparum in erythrocytes, SYBR Green DNA, 72 h; series mostly up to 28.7 µM
Outline: as §1

AS120 = experiment: as above; conditions: P. falciparum in erythrocytes, SYBR Green DNA, 72 h; series mostly up to 28.7 µM
Outline: as §1

ATS189 = experiment: as above; conditions: P. falciparum in erythrocytes, SYBR Green DNA, 72 h; series mostly up to 28.7 µM
Outline: as §1

ATS95 = experiment: as above; conditions: P. falciparum in erythrocytes, SYBR Green DNA, 72 h; series mostly up to 28.7 µM
Outline: as §1

C2A = experiment: as above; conditions: P. falciparum in erythrocytes, SYBR Green DNA, 72 h; series mostly up to 28.7 µM
Outline: as §1

CP185 = experiment: as above; conditions: P. falciparum in erythrocytes, SYBR Green DNA, 72 h; series mostly up to 28.7 µM
Outline: as §1

CP191 = experiment: as above; conditions: P. falciparum in erythrocytes, SYBR Green DNA, 72 h; series mostly up to 28.7 µM
Outline: as §1

CP192 = experiment: as above; conditions: P. falciparum in erythrocytes, SYBR Green DNA, 72 h; series mostly up to 28.7 µM
Outline: as §1

CP194 = experiment: as above; conditions: P. falciparum in erythrocytes, SYBR Green DNA, 72 h; series mostly up to 28.7 µM
Outline: as §1

CP201 = experiment: as above; conditions: P. falciparum in erythrocytes, SYBR Green DNA, 72 h; series mostly up to 28.7 µM
Outline: as §1

CP203 = experiment: as above; conditions: P. falciparum in erythrocytes, SYBR Green DNA, 72 h; series mostly up to 28.7 µM
Outline: as §1

CP211 = experiment: as above; conditions: P. falciparum in erythrocytes, SYBR Green DNA, 72 h; series mostly up to 28.7 µM
Outline: as §1

CP215 = experiment: as above; conditions: P. falciparum in erythrocytes, SYBR Green DNA, 72 h; series mostly up to 28.7 µM
Outline: as §1

CP217 = experiment: as above; conditions: P. falciparum in erythrocytes, SYBR Green DNA, 72 h; series mostly up to 28.7 µM
Outline: as §1

CP237 = experiment: as above; conditions: P. falciparum in erythrocytes, SYBR Green DNA, 72 h; series mostly up to 28.7 µM
Outline: as §1

CP238 = experiment: as above; conditions: P. falciparum in erythrocytes, SYBR Green DNA, 72 h; series mostly up to 28.7 µM
Outline: as §1

CP247 = experiment: as above; conditions: P. falciparum in erythrocytes, SYBR Green DNA, 72 h; series mostly up to 28.7 µM
Outline: as §1

CP250 = experiment: as above; conditions: P. falciparum in erythrocytes, SYBR Green DNA, 72 h; series mostly up to 28.7 µM
Outline: as §1

CP252 = experiment: as above; conditions: P. falciparum in erythrocytes, SYBR Green DNA, 72 h; series mostly up to 28.7 µM
Outline: as §1

CP256 = experiment: as above; conditions: P. falciparum in erythrocytes, SYBR Green DNA, 72 h; series mostly up to 28.7 µM
Outline: as §1

CP260 = experiment: as above; conditions: P. falciparum in erythrocytes, SYBR Green DNA, 72 h; series mostly up to 28.7 µM
Outline: as §1

CP262 = experiment: as above; conditions: P. falciparum in erythrocytes, SYBR Green DNA, 72 h; series mostly up to 28.7 µM
Outline: as §1

CP265 = experiment: as above; conditions: P. falciparum in erythrocytes, SYBR Green DNA, 72 h; series mostly up to 28.7 µM
Outline: as §1

CP266 = experiment: as above; conditions: P. falciparum in erythrocytes, SYBR Green DNA, 72 h; series mostly up to 28.7 µM
Outline: as §1

CP268 = experiment: as above; conditions: P. falciparum in erythrocytes, SYBR Green DNA, 72 h; series mostly up to 28.7 µM
Outline: as §1

CP269 = experiment: as above; conditions: P. falciparum in erythrocytes, SYBR Green DNA, 72 h; series mostly up to 28.7 µM
Outline: as §1

CP286 = experiment: as above; conditions: P. falciparum in erythrocytes, SYBR Green DNA, 72 h; series mostly up to 28.7 µM
Outline: as §1

CP291 = experiment: as above; conditions: P. falciparum in erythrocytes, SYBR Green DNA, 72 h; series mostly up to 28.7 µM
Outline: as §1

CP297 = experiment: as above; conditions: P. falciparum in erythrocytes, SYBR Green DNA, 72 h; series mostly up to 28.7 µM
Outline: as §1

CP305 = experiment: as above; conditions: P. falciparum in erythrocytes, SYBR Green DNA, 72 h; series mostly up to 28.7 µM
Outline: as §1

CP315 = experiment: as above; conditions: P. falciparum in erythrocytes, SYBR Green DNA, 72 h; series mostly up to 28.7 µM
Outline: as §1

CP325 = experiment: as above; conditions: P. falciparum in erythrocytes, SYBR Green DNA, 72 h; series mostly up to 28.7 µM
Outline: as §1

CP329 = experiment: as above; conditions: P. falciparum in erythrocytes, SYBR Green DNA, 72 h; series mostly up to 28.7 µM
Outline: as §1

CP335 = experiment: as above; conditions: P. falciparum in erythrocytes, SYBR Green DNA, 72 h; series mostly up to 28.7 µM
Outline: as §1

DFO2036 = experiment: as above; conditions: P. falciparum in erythrocytes, SYBR Green DNA, 72 h; series mostly up to 28.7 µM
Outline: as §1

DIV14 = experiment: as above; conditions: P. falciparum in erythrocytes, SYBR Green DNA, 72 h; series mostly up to 28.7 µM
Outline: as §1

DIV17 = experiment: as above; conditions: P. falciparum in erythrocytes, SYBR Green DNA, 72 h; series mostly up to 28.7 µM
Outline: as §1

DIV30 = experiment: as above; conditions: P. falciparum in erythrocytes, SYBR Green DNA, 72 h; series mostly up to 28.7 µM
Outline: as §1

Dd2 = experiment: as above; conditions: P. falciparum in erythrocytes, SYBR Green DNA, 72 h; series mostly up to 28.7 µM
Outline: as §1

ECU = experiment: as above; conditions: P. falciparum in erythrocytes, SYBR Green DNA, 72 h; series mostly up to 28.7 µM
Outline: as §1

FAB9 = experiment: as above; conditions: P. falciparum in erythrocytes, SYBR Green DNA, 72 h; series mostly up to 28.7 µM
Outline: as §1

GB4 = experiment: as above; conditions: P. falciparum in erythrocytes, SYBR Green DNA, 72 h; series mostly up to 28.7 µM
Outline: as §1

HB3 = experiment: as above; conditions: P. falciparum in erythrocytes, SYBR Green DNA, 72 h; series mostly up to 28.7 µM
Outline: as §1

ICS = experiment: as above; conditions: P. falciparum in erythrocytes, SYBR Green DNA, 72 h; series mostly up to 28.7 µM
Outline: as §1

JCK = experiment: as above; conditions: P. falciparum in erythrocytes, SYBR Green DNA, 72 h; series mostly up to 28.7 µM
Outline: as §1

N140 = experiment: as above; conditions: P. falciparum in erythrocytes, SYBR Green DNA, 72 h; series mostly up to 28.7 µM
Outline: as §1

P93_24 = experiment: as above; conditions: P. falciparum in erythrocytes, SYBR Green DNA, 72 h; series mostly up to 28.7 µM
Outline: as §1

P94_40 = experiment: as above; conditions: P. falciparum in erythrocytes, SYBR Green DNA, 72 h; series mostly up to 28.7 µM
Outline: as §1

PAD = experiment: as above; conditions: P. falciparum in erythrocytes, SYBR Green DNA, 72 h; series mostly up to 28.7 µM
Outline: as §1

PC15 = experiment: as above; conditions: P. falciparum in erythrocytes, SYBR Green DNA, 72 h; series mostly up to 28.7 µM
Outline: as §1

PC26 = experiment: as above; conditions: P. falciparum in erythrocytes, SYBR Green DNA, 72 h; series mostly up to 28.7 µM
Outline: as §1

PC49 = experiment: as above; conditions: P. falciparum in erythrocytes, SYBR Green DNA, 72 h; series mostly up to 28.7 µM
Outline: as §1

SC27B = experiment: as above; conditions: P. falciparum in erythrocytes, SYBR Green DNA, 72 h; series mostly up to 28.7 µM
Outline: as §1

TAB109 = experiment: as above; conditions: P. falciparum in erythrocytes, SYBR Green DNA, 72 h; series mostly up to 28.7 µM
Outline: as §1

TAB113 = experiment: as above; conditions: P. falciparum in erythrocytes, SYBR Green DNA, 72 h; series mostly up to 28.7 µM
Outline: as §1

TAB165 = experiment: as above; conditions: P. falciparum in erythrocytes, SYBR Green DNA, 72 h; series mostly up to 28.7 µM
Outline: as §1

Chain of Luciferin 4-monooxygenase (Photinus pyralis) (P08659 whole entry, looked up): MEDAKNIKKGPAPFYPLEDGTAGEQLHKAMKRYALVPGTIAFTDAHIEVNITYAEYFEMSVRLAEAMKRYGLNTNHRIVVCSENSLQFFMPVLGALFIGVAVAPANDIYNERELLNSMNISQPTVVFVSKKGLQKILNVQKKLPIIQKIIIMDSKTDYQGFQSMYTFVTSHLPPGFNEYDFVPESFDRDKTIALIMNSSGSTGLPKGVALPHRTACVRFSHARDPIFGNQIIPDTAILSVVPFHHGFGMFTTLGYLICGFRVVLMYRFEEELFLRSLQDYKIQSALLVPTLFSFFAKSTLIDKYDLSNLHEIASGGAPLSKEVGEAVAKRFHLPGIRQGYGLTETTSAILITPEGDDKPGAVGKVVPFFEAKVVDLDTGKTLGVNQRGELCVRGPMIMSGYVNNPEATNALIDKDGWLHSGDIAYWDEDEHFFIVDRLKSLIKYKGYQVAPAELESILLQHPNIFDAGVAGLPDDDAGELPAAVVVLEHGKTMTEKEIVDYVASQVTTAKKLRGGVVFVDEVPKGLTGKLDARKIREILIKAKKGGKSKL
Chain of ATP-dependent 6-phosphofructokinase (Trypanosoma brucei brucei) (O15648 whole entry, looked up): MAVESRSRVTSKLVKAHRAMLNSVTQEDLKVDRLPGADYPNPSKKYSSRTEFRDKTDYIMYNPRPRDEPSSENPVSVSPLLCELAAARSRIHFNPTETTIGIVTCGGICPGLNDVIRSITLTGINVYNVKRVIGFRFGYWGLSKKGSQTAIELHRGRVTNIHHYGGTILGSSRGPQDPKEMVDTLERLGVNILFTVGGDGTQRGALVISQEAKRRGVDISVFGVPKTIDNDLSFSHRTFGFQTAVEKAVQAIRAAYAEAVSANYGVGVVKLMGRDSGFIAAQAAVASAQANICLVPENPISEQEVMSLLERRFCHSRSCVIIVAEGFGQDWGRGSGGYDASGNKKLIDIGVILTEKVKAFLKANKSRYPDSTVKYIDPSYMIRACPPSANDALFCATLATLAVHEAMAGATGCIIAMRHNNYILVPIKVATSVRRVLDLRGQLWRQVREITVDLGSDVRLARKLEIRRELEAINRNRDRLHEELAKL
Chain of Ubiquitin carboxyl-terminal hydrolase 1 (Homo sapiens) (O94782 whole entry, looked up): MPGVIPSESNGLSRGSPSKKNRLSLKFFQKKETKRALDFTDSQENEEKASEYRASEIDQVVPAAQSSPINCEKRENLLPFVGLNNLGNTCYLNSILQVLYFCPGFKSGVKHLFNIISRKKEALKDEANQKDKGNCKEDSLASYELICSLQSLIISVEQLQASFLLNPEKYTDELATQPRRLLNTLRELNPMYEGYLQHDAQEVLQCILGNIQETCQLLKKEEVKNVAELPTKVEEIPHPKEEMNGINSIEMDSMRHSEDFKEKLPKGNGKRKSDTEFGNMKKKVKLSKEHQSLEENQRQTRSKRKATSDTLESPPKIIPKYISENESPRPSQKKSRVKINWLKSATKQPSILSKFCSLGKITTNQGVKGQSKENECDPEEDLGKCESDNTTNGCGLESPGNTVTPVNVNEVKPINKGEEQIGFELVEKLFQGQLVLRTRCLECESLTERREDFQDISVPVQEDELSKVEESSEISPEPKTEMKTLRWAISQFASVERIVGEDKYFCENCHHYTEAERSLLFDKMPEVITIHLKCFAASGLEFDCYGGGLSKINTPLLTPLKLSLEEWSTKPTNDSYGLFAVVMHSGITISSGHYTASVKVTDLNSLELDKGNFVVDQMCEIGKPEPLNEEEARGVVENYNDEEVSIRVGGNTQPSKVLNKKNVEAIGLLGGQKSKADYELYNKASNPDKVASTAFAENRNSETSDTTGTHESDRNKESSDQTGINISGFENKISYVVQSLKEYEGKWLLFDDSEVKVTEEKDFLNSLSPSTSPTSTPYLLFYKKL

CC(=O)[C@H]1CC[C@H]2C3CC=C4C[C@@H](O)CC[C@]4(C)C3CC[C@]12C (some centres not stated)
inactive: outcome [1] | Potency [2] | Potency [3] | outcome [4] | Potency [5] | Potency [6] | Potency [7] | Potency [8] | activity, negative = inhibition [9] -13% | Potency (3D7) | Potency (7G8) | Potency (AA1029) | Potency (AS120) | Potency (ATS189) | Potency (ATS95) | Potency (C2A) | Potency (CP185) | Potency (CP191) | Potency (CP192) | Potency (CP194) | Potency (CP201) | Potency (CP203) | Potency (CP211) | Potency (CP215) | Potency (CP217) | Potency (CP237) | Potency (CP238) | Potency (CP247) | Potency (CP250) | Potency (CP252) | Potency (CP256) | Potency (CP260) | Potency (CP262) | Potency (CP265) | Potency (CP266) | Potency (CP268) | Potency (CP269) | Potency (CP286) | Potency (CP291) | Potency (CP297) | Potency (CP305) | Potency (CP315) | Potency (CP325) | Potency (CP329) | Potency (CP335) | Potency (DFO2036) | Potency (DIV14) | Potency (DIV17) | Potency (DIV30) | Potency (Dd2) | Potency (ECU) | Potency (FAB9) | Potency (GB4) | Potency (HB3) | Potency (ICS) | Potency (JCK) | Potency (N140) | Potency (P93_24) | Potency (P94_40) | Potency (PAD) | Potency (PC15) | Potency (PC26) | Potency (PC49) | Potency (SC27B) | Potency (TAB109) | Potency (TAB113) | Potency (TAB165)
